Screening data (PubChem)
TCR act – Activators of T cell receptors: qHTS campaign; primary human leukocytes, anti-CD3, IL-2 HTRF, 48 h; Potency, µM (doses to about 9.22 µM), inactives show top-dose activation of IL-2 secretion, hits mostly activators; 330,000 tested, under 10 active; also: % of control where 0% means no effect
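Primary human leukocytes incubated 48 hr with anti-CD3 beads plus compound, without co-stimulation. Secreted IL-2 measured by HTRF (europium cryptate/d2 anti-IL-2 pair, 320 nm excitation, 665 nm emission).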
Luc counter – Counterscreen for Luciferase (Kinase-Glo TM) Inhibition; Kinase-Glo luciferase, ATP luminescence, 8 min; 200,000 tested, 0.28% active; Luciferin 4-monooxygenase (Photuris pensylvanica), Q27757; Potency, µM (highest dose often 38.3 µM), for the others: top-dose activity change, negative = inhibition, actives largely listed as inhibitors; also: potency is read from the fitted curve at half-maximal effect; % is scaled to controls: 0 for no effect and ±100 for the full control effect; nearly all actives have a fitted effect of over 60% in size
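Recombinant Kinase-Glo luciferase, 10 uM ATP (linear range), luciferin; imidazole pH 7.2 / KCl / MgCl2 / Tween / BSA buffer; 8 min RT; luminescence.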
Lamin A splicing – qHTS Assay for Modulators of Lamin A Splicing; Potency, µM (titrated, usually from 46.1 µM), for the others: at the highest dose ratio change, negative = inhibition, usual class: inhibitors; HeLa LMNA splicing GFP/RFP minigene ratio, 48 h; 200,000 tested, 0.01% active; active = well fitted inhibition curve with a large enough effect in the signal ratio, with a control signal flat, not every such curve was filed as active; inconclusive = small, poorly fitted or top-dose-only effect, or effect the other way, or a change in a side signal; the % refers to the signal ratio; also: potency is read from the fitted curve at half-maximal effect; % is scaled to controls: 0 for no effect and ±100 for the full control effect
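S3 HeLa cells stably expressing lamin A-EGFP splicing minigene plus DsRed2, 600 cells/well, 48 h compound exposure at 37C. Laser-scanning cytometry; analysed as GFP (500-530 nm)/RFP (575-640 nm) total intensity ratio; 0.5% DMSO vehicle.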
IMPase Li cell – qHTS Assay for Identifying the Cell-Membrane Permeable IMPase Inhibitors: Potentiation with Lithium; CHO-M1 cells, IP1 TR-FRET (IP-One), carbachol + lithium; Potency, µM (highest dose often 59.4 µM), for inactives: top-dose activity, negative = IMPase inhibition, most hits filed as inhibitors; 210,000 tested, 0.35% active;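 also: IP1 builds up when IMPase is blocked and the TR-FRET signal falls; potency is read from the fitted curve at half-maximal effect; plate controls were basal vehicle for no effect and high inhibitor control for full effect; nearly all actives have a fitted effect of over 50% in size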
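Test compounds were applied to CHO-M1 cells previously cultured for 16–30 h at 2000 per well. A small lithium amount accompanied them; after 30 min at 37C, IP1 was quantified by TR-FRET.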
Numbers without * were called inactive; ? = inconclusive; / = no result given; ! = not active in a repeat; [ ] = dose if it differs, or a comment. Sampled rows, rich in hits. Any-hit rate of the full collection: about 0.34%. Unless noted, calls follow the shape of the dose curve; as a rule, active = well fitted curve in the direction sought with a large enough effect; inconclusive = small, poorly fitted or top-dose-only effect, or another doubt; inactive = no such curve, though single readings can be large; an effect the other way counts as inactive or inconclusive.

SMILES | TCR act | Luc counter | Lamin A splicing | IMPase Li cell
COc1cc(Cl)c(C)cc1NC(=O)c1cc(S(=O)(=O)N2CCCC2)ccc1F | / | / | -13%[46 µM] | /
COc1ccccc1N1CCN(S(=O)(=O)CC23CCC(CC2=O)C3(C)C)CC1 (stereo not drawn) | -7% | 3% | 3% | 16%[38.3 µM]
Cc1cccc(-n2c(CNC(=O)c3ccc(S(=O)(=O)N4CCCCC4)cc3)n[nH]c2=S)c1 | 10% | / | / | /
CCCc1nc(SCC(=O)NNC(=O)C2CCCCC2)c2ccccc2n1 | -4% | -3% | 2% | ?
O=C(O)CCC(=O)N1CCN(c2nc(-c3ccccc3Cl)c3cc(Br)ccc3n2)CC1 | 2% | -1% | 1% | 14µM*
O=C(Nc1ccc2c(c1)OCCO2)c1cc(-c2ccccn2)nc2ccc(Br)cc12 | -8% | 4% | / | 13µM*
Cc1ccccc1NC(=O)Cc1nc(COC(=O)c2cc([N+](=O)[O-])ccc2N)cs1 | 5% | / | / | /
O=C(COC(=O)CNC(=O)c1ccccc1)NCc1ccc2c(c1)OCO2 | 5% | / | / | /
Clc1ccc(-n2ncc3c(N4CCCCCC4)ncnc32)cc1 | 0% | -11% | -10% | 39%[38.3 µM]
CSc1nc(N)nc(SCC(=O)c2ccccc2)c1C#N | 0% | -9% | ? | 18%[38.3 µM]
CCC1Oc2ccc(C)cc2N(CC(=O)N2CCN(c3ccccc3OC)CC2)C1=O (stereo not drawn) | / | / | -15%[46 µM] | /
COCCCn1c(-c2ccc(S(=O)(=O)N3CCOCC3)cc2)csc1=Nc1ccccc1 | 5% | 10% | -9% | 10µM*
COc1cc(/C=N/N=C(\N)c2nonc2N)cc(OC)c1O | 4% | / | / | /
Cc1ccc(Sc2c(O)c3ccccc3n(C)c2=O)cc1 | 1%[46.1 µM] | -1% | -9% | 10µM*
O=C(Nc1ccccc1)c1ccc(CSc2ccccn2)cc1 | 7% | 11µM* | -7% | -17%[38.3 µM]
CCOC(=O)C1CCN(C(=O)c2cccc(S(=O)(=O)NCc3ccccc3)c2)CC1 | -9% | / | / | /
COC(=O)c1sc(NC(=O)c2ccc(C)o2)nc1C | 1%[46.1 µM] | 6.3µM* | 3% | -10%
Cn1c(=Nc2ccc(N3CCOCC3)cc2)ccc2ccccc21 | -8% | 1% | 15% | 33%[38.3 µM]
N#Cc1sc2nc(-c3cccs3)cc(-c3ccc(Cl)cc3)c2c1N | -1% | 2% | 9% | 10µM*
Cc1nn2c3ccccc3n(Cc3ccccc3)c2nc1=O | 2%[46.1 µM] | 1% | -20% | 3%
CCC(C)c1ccc(O)c(NC(=O)c2cccnc2)c1 (stereo not drawn) | 0% | -1% | -10% | 10µM*
Cc1ccc(C(=O)ONc2ccc(N=O)cc2)cc1 | 6% | 13µM* | -8% | 8%
C=C(C)Cn1c(=O)c2c(nc3n2CCN3c2ccc(F)cc2)n(C)c1=O | / | / | 2%[46 µM] | /
C=CCn1c(=NC(=O)c2cc(Cl)sc2Cl)sc2cc(S(N)(=O)=O)ccc21 | -10%[46.1 µM] | -2% | 7% | 3%
COc1ccc(C(=O)N2CCC2)cc1S(=O)(=O)NCc1ccc(Cl)cc1 | -7% | / | / | /
SMILES | TCR act | Luc counter | Lamin A splicing | IMPase Li cell
Cc1cc(=O)oc2cc(OCCCN3C(=O)c4ccccc4C3=O)ccc12 | -4%[46.1 µM] | -2% | -4% | -9%
Cc1nc(SCCC(=O)O)c2ccccc2n1 | -38% | -1% | 11% | 13µM*
Cc1nn(-c2ccc(Cl)cc2)c2sc(C(=O)c3c(N)n(C)c(=O)n(C)c3=O)cc12 | 1% | -5% | 11% | 13µM*
CCOc1cccc(C2C(C(=O)c3ccc(C)o3)=C(O)C(=O)N2Cc2ccccc2)c1 (stereo not drawn) | -1% | / | / | /
CCCCC/C=C\C/C=C\C/C=C\CCCCC(=O)NC(C)C(=O)O (stereo not drawn) | / | -4% | / | 9%
N#Cc1c(Cl)nc(SCc2ccccc2)nc1-c1ccccc1 | / | 4% | 1% | 2.5µM*
Cc1cccc(NC(=O)c2onc3c2CCCC3)n1 | -3%[46.1 µM] | 4.5µM* | -5% | 7%
COc1ccc(C(=O)O)cc1S(=O)(=O)Nc1ccc(N2CCCCC2)cc1 | -3% | / | / | /
COc1ccc2nc(-c3ccccn3)[nH]c2c1 | -6% | / | / | /
COCCn1c(C)cc(C(=O)CSc2nnc(C)s2)c1C | -1% | 10µM* | ? | 0%[38.3 µM]
COc1ccc(N2CCN(C(=O)c3cc4c(s3)-c3ccccc3OC4)CC2)cc1 | -4% | / | / | /
Cc1ccc(C=C2C(=O)c3ccccc3C2=O)o1 | 1% | 11µM* | -2% | 9%
